Shown are actives, neighbours in structure and some others; about 7.5% of the full set was active somewhere.
Rab9 promoter act = activates the Rab9 promoter. Huh7 Rab9 promoter-luciferase reporter, luminescence, 24 h. Potency, µM (top dose mostly 9.22 µM), for inactives: top-dose activation, negative = inhibition, hits mostly activators. hit rate 2.8% among 320,000. AID 485297; further: % of control where 0% means no effect; nearly all actives have a fitted effect of over 60% in size
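Measured in stably transfected Huh7 cells bearing a Rab9 promoter–luciferase construct: 24 h compound treatment at 37 °C, followed by luminescence detection.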
FLuc counter = firefly luciferase modulation, counter-screen for miR-21 project; purified FLuc, Km substrates, luminescence inhibition; hit rate 6.9% among 360,000; Potency, µM (doses to about 57.5 µM), for the others: top-dose activity change, negative = inhibition, hits mostly inhibitors; P08659; AID 588342;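 further: plate controls were vehicle for no effect and reference inhibitor for full effect; nearly all actives have a fitted effect of over 55% in size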
Target sequence (P08659 whole entry, looked up): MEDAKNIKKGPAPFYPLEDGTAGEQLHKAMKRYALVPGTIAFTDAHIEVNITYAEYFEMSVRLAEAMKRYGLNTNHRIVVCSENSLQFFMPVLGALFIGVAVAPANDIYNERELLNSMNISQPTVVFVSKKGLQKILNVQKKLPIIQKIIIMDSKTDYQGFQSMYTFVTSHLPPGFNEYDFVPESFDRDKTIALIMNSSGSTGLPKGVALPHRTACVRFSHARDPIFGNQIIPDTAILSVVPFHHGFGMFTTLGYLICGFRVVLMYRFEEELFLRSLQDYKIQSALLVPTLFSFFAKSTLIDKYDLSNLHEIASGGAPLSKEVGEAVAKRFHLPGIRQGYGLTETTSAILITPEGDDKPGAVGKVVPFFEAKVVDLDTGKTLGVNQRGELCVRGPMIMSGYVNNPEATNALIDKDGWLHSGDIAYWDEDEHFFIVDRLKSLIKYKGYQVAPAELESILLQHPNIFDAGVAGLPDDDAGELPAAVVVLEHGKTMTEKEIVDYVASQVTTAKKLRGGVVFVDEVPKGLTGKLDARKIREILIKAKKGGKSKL
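Purified P. pyralis luciferase (10nM final) with 10uM D-luciferin and 10uM ATP (Km levels) in 50mM Tris acetate pH 7.5, 10mM Mg acetate, 0.01% Tween-20, 0.05% BSA; qHTS 6-point titration, ~60 µM downward; luminescence read.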
NPC1 prom act = NPC1 promoter activation | AID 485313 | Potency, µM (series often up to 9.22 µM), inactives show at the highest dose activation, usual class: activators | hit rate 2.4% among 320,000 | Huh7 NPC1 promoter luciferase reporter, 24 h; further: % of control where 0% means no effect; nearly all actives have a fitted effect of over 60% in size
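Compounds in DMSO were transferred onto Huh7 NPC1-luciferase reporter cells pre-incubated 2 h; after 24 h at 37 °C, Amplite reagent was dispensed and luminescence recorded 10 min later.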
SMN2 splice up = increases expression of the SMN2 splice variant; HEK293 SMN2-luciferase splicing reporter, luminescence, 30-36 h; Potency, µM (highest dose often 46.1 µM), for inactives: at the top dose activity change, positive = activation, usual class: activators; hit rate 2.8% among 210,000; AID 1458; further: % of control where 0% means no effect; nearly all actives have a fitted effect of over 55% in size
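HEK293 cells carry an SMN2 […]–luciferase reporter in which exon 7 inclusion puts luciferase in frame. Cells were plated 10-12 h before compound addition, then incubated 30-36 h at 37C. ONE-Glo luminescence was read; sodium butyrate at 4.5 mM final served as control.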
ELG1 genotox = induces genotoxicity in HEK293T cells with luciferase-tagged ELG1; HEK293T ELG1-luciferase reporter, luminescence, 16 h; Potency, µM (doses to about 46 µM), without a hit: at the highest dose activity change, positive = activation, hits mostly activators; hit rate 1.3% among 330,000; AID 504466; further: % of control where 0% means no effect; nearly all actives have a fitted effect of over 60% in size
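16 hr compound incubation (37 °C, 5% CO2) of HEK293T cells carrying luciferase-tagged ELG1; luciferase then measured by ONE-Glo luminescence after 30 min at RT.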
KinaseGlo FLuc = Kinase-Glo luciferase inhibition (counter-screen) | Potency, µM (titrated, usually from 38.3 µM), for the others: at the highest dose activity change, negative = inhibition, hits mostly inhibitors | hit rate 0.28% among 200,000 | AID 1379 | Q27757 | Kinase-Glo luciferase, ATP luminescence, 8 min; further: on the % scale 0 is the no-effect control and ±100 the full control effect; nearly all actives have a fitted effect of over 60% in size
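Luminescence was the read-out, taken after 8-minute incubation at ambient temperature. Luciferase turned over luciferin with 10 uM ATP in imidazole pH 7.2 buffer containing KCl, MgCl2, Tween 20 and BSA.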
Active calls of the source: *; [ ] = another dose, or the depositor's remark. The call rests on the fitted dose curve; in most records, active means well fitted curve in the direction sought with a large enough effect; inconclusive means small, poorly fitted or top-dose-only effect, or another doubt; inactive means no such curve, though single readings can be large; an effect the other way counts as inactive or inconclusive. Potency means the concentration at half of the fitted maximal effect.

C=CCn1cnc2c(sc3nc(C)cc(C)c32)c1=O was read as Rab9 promoter act 19.0%, FLuc counter 16.9µM*, NPC1 prom act 6.2% and ELG1 genotox inconclusive.
Screening CN(C(=O)c1cccnc1)c1nnc(-c2cccnc2)s1 returned Rab9 promoter act 11.0%, FLuc counter -7.6%, NPC1 prom act 8.6%, SMN2 splice up 2.7%, ELG1 genotox 6.8% and KinaseGlo FLuc -1.0%.
Screening Cc1ccc(OCC(=O)Nc2ccncc2)c(C)c1 returned Rab9 promoter act 3.7%, FLuc counter 12µM*, NPC1 prom act -4.1% and ELG1 genotox 12.0%.
CCOc1cccc2cc(C(=O)NCc3ccc(C)cc3)c(=N)oc12 was read as Rab9 promoter act -2.9%, FLuc counter 15.1µM*, NPC1 prom act -5.1% and ELG1 genotox 2.6%.
`COc1ccc(N/C(C)=C/C(=O)c2ccccc2)cc1` gave Rab9 promoter act 2.82µM*, FLuc counter 3.01µM*, NPC1 prom act inconclusive, SMN2 splice up 12.6µM*, ELG1 genotox inconclusive and KinaseGlo FLuc -1.2%.
COc1cc2nc(N3CCN(C(=O)[C@@H]4COc5ccccc5O4)CC3)nc(N)c2cc1OC was read as SMN2 splice up 0.7%[20.6 µM] and KinaseGlo FLuc 1.8%[17.1 µM].
For CC1CCC(NC(=O)COC(=O)c2ccco2)CC1 (stereo not given) the results were Rab9 promoter act -2.4%, FLuc counter 23.9µM*, NPC1 prom act 0.8% and ELG1 genotox -4.3%.
`COc1ccc(-c2nnc(SCC(C)C)o2)cc1` gave Rab9 promoter act 0.631µM*, FLuc counter 1.51µM*, NPC1 prom act 1µM* and ELG1 genotox inconclusive.
For Cc1[nH]c2ccccc2c1/C=N/NC(=O)CCC(=O)NCc1ccccc1 the results were Rab9 promoter act -3.5%, FLuc counter -0.5%, NPC1 prom act -6.2%, ELG1 genotox -0.1% and KinaseGlo FLuc -2.7%.
`CCCC(=O)Nc1nc(-c2ccc(OC)cc2)cs1` gave Rab9 promoter act inconclusive, FLuc counter inconclusive, NPC1 prom act 24.1%, SMN2 splice up inconclusive, ELG1 genotox inconclusive and KinaseGlo FLuc 17.1%.
For Cc1cc(N2CCOCC2)nc2ccc(Cl)cc12 the results were Rab9 promoter act inconclusive, FLuc counter 6.01µM*, NPC1 prom act inconclusive and ELG1 genotox inconclusive.
For O=[N+]([O-])c1ccc(C(=S)N2CCCC2)cc1 the results were Rab9 promoter act -3.5%, FLuc counter -2.8%, NPC1 prom act -0.2%, SMN2 splice up 1.7%, ELG1 genotox 5.2% and KinaseGlo FLuc -0.9%.
For C/C(=N/NC(=O)c1ccoc1C)c1ccc(N2CCOCC2)cc1 the results were Rab9 promoter act 21.6%, FLuc counter inconclusive, NPC1 prom act 15.6%, SMN2 splice up inconclusive, ELG1 genotox inconclusive and KinaseGlo FLuc -11.3%.
CC1=C(CC(=O)NCC(=O)NCC(=O)O)c2cc(F)ccc2/C1=C/c1ccc(S(C)=O)cc1 (stereo not given) was read as Rab9 promoter act -12.6%, FLuc counter inconclusive, NPC1 prom act 1.4% and ELG1 genotox 0.6%.
For CCC(=O)Nc1cccc(C2=NOC3(C2)C[C@@H](C(N)=O)N(C(=O)c2cc([N+](=O)[O-])cc([N+](=O)[O-])c2)C3)c1 (stereo not given in full) the results were Rab9 promoter act -5.6%, FLuc counter -2.3%, NPC1 prom act -3.5% and ELG1 genotox 2.3%.
For CCOC(=O)C1(CCOc2ccccc2)CCN(Cc2ccc(O)c(OCC)c2)CC1 the results were Rab9 promoter act -0.2%, FLuc counter 1.2%, NPC1 prom act 0.5% and ELG1 genotox -16.5%.
For COc1cccc(C(=O)OCC(=O)c2ccc(Br)s2)c1OC the results were Rab9 promoter act 15.5%, FLuc counter 8.49µM*, NPC1 prom act -2.9% and ELG1 genotox -2.8%.
For O=C(N/N=C/C(Br)=C/c1ccccc1)c1ccccc1F the results were Rab9 promoter act 3.16µM*, FLuc counter 10.7µM*, NPC1 prom act 3.55µM* and ELG1 genotox 18.3µM*.
`Cn1ccc(NC(=O)c2ccc(Cl)cc2)n1` gave Rab9 promoter act 18.7%, FLuc counter inconclusive, NPC1 prom act 3.9% and ELG1 genotox inconclusive.
